Sampled rows, rich in hits. Any-hit rate of the full collection: about 2.4%.
D2 ag-1 = agonists of human D2 dopamine receptor (beta-arrestin) | AID 624465 | DiscoveRx PathHunter D2 beta-arrestin, luminescence, 90 min; 100% = 57 uM dopamine signal | hit rate 0.084% among 360,000 | activation, % (test concentration not listed) | P14416; in the data active means activation above about 40%; inconclusive means between about 15% and that limit
Target sequence (P14416 whole entry, looked up): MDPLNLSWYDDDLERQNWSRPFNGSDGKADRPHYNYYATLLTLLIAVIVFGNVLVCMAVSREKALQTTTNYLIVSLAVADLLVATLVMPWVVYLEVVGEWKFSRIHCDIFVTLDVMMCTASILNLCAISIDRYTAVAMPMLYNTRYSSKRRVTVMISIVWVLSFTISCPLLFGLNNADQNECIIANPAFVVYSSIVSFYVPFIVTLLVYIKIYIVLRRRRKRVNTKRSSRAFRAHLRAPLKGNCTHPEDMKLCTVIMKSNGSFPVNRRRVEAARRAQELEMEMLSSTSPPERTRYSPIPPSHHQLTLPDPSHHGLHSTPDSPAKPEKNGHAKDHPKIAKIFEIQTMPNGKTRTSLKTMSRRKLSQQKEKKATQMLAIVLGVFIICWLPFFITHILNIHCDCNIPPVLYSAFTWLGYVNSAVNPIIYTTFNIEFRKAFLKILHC
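Agonist mode: compounds alone added to overnight-plated D2 PathHunter cells for 90 min at 37 C, with 57 uM final dopamine (EC100) defining full response. Beta-arrestin recruitment detected by chemiluminescent reagent, read after 1 h at ambient temperature.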
D2 ag-2 = activates the human D2 dopamine receptor; HEK293 T-REx D2 cells, calcium flux agonist mode; hit rate 0.53% among 340,000; P14416; activation, % at 2 µM; AID 485358;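 active means activation over 3 SD above normal in the single-dose calcium agonist read, cut at about 30% in these data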
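In this primary screen, compounds producing a positive calcium signal within 180 s of addition to tetracycline-induced, force-coupled HEK293 Trex D2 cells are flagged; cells are dye-loaded with a no-wash calcium kit beforehand.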
D2 PAM-1 = positively modulates the human D2 dopamine receptor allosterically; HEK293 T-REx D2, calcium flux, EC20 dopamine potentiation; potentiation, % at 10 µM; hit rate 0.34% among 340,000; AID 485347;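 active means potentiation over 3 SD above the plate norm, cut at about 30% in these data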
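Calcium flux readout, no-wash dye, 1 read/s. Inducible HEK293 Trex D2 line, overnight 30 C. Compound alone 180 s (agonist flags), then EC20 dopamine, another 180 s to score potentiation.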
D2 antagonist = antagonizes the human D2 dopamine receptor. HEK293 TREx D2 cells, calcium flux, dopamine EC80. AID 485344. inhibition, % at 10 µM. hit rate 2% among 340,000. P14416; in the data active means inhibition above about 30%; inactive means below that, where a call was filed
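Tetracycline-induced HEK293 TREx cells expressing D2 receptor forced-coupled to calcium signalling, loaded with no-wash calcium dye. Compounds added and calcium flux read 180 s, then dopamine added at EC80 and read a further 180 s.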
D2 PAM-2 = human D2 receptor positive allosteric modulation; potentiation, % (test concentration not listed); AID 624464; hit rate 0.23% among 360,000; DiscoveRx D2 beta-arrestin cells, luminescence, 90 min; 100% = 57 uM dopamine signal; in the data active means potentiation above about 50%; inconclusive means mostly about 30% to 49%
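PathHunter beta-arrestin assay in DiscoveRx D2 cells. Compounds were added with an EC20 of dopamine (50 nM final) for 90 min at 37 deg C. Luminescence was read 1 h after detection reagent, with 57 uM dopamine as the EC100 control.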
Of the large screens only hits and unclear results are named; the others gave an inactive call.

O=C(CSc1nnc(-c2ccccc2)c(-c2ccccc2)n1)N1CCc2ccccc21	D2 antagonist 69
Cc1ccc(NC(=O)C2CCCCC2)cc1C	D2 antagonist 36
CCCOC(=O)Nc1cccc(C(C)=O)c1	D2 antagonist 35.2
N#CC1=C(N)OC2=C(CC/C2=C\c2ccc(F)cc2)C1c1ccc(F)cc1 (stereo not given)	D2 ag-2 40, D2 antagonist 37 (no result: D2 ag-1, D2 PAM-2)
CN1CCCN(Cc2nc(-c3ccc(Cl)cc3)no2)CC1	none
Cc1cccc(S(=O)Cc2ccc(C(=O)NC3CCN(Cc4ccccc4)CC3)o2)c1 (stereo not given)	D2 antagonist 44
COc1cccc(C(=O)O/N=C(\N)c2ccc(C)cc2)c1	D2 PAM-2 inconclusive
CSCC(C)N1CCC(CCC(=O)NC2CC2)CC1 (stereo not given)	D2 PAM-1 101
Nc1cc(Cl)nnc1Cl	D2 antagonist 36
CC(C)CCN1CCN(CCCn2cccn2)CC1CCO (stereo not given)	none
COc1ccc(-c2cc3nc(C)c(CCC(=O)Nc4cccc(C(F)(F)F)c4)c(C)n3n2)c(OC)c1	none (no result: D2 ag-1, D2 antagonist, D2 PAM-2)
COc1cccc(C(=O)NC2CC3CCCC(C2)N3Cc2ccc(F)cc2)c1 (stereo not given)	none (no result: D2 ag-2, D2 PAM-1, D2 antagonist)
COc1ccc(-n2nnc3c(SC(C(C)=O)C(=O)N(C)C)ncnc32)cc1 (stereo not given)	none
CC(=O)CCn1c(=O)n(CCC(C)=O)c(=O)n(CCC(C)=O)c1=O	D2 PAM-1 36
O=C(NC1CCCC1)c1cccc2c1C(=O)c1ccc(N3CCCCC3)cc1S2(=O)=O	D2 PAM-1 37
CCOC(=O)c1c(-c2ccc(F)cc2)csc1/N=C/N(C)C	none
COc1ccc(NC(=O)CCCc2ccccc2)c(OC)c1	none
O=C(O)c1ccc(-c2ccc(/C=c3/sc4nc5ccccc5n4c3=O)o2)cc1Cl	D2 ag-2 48, D2 antagonist 34
Cc1nc(Oc2ccccc2)c2ccsc2n1	D2 PAM-1 30
COc1ccc(C(C(=O)NCC2CCCO2)N(C(=O)CNC(=O)c2ccco2)c2ccc(C)c(C)c2)cc1OC (stereo not given)	none
COc1ccc(C(=O)NCC(c2cccnc2)N2CCN(c3ccccc3F)CC2)cc1OC (stereo not given)	none (no result: D2 ag-1, D2 antagonist, D2 PAM-2)
O=C1C2CCCCN2C(=O)N1CCCCN1CCN(c2cccc(C(F)(F)F)c2)CC1 (stereo not given)	none (no result: D2 ag-2, D2 PAM-1, D2 antagonist)
Cn1c(N)c(C(=O)CSc2nnc(-c3ccccc3F)n2C2CC2)c(=O)n(C)c1=O	none
CC1Oc2ccccc2N(CC(=O)NCc2ccccc2)C1=O (stereo not given)	none
O=C(NC1CCCC1)c1cc(-c2ccccc2Cl)on1	D2 antagonist 49.8
O=C(Nc1ccccc1)c1nc[nH]c1C(=O)NCCNC(=O)c1[nH]cnc1C(=O)Nc1ccccc1	D2 ag-1 inconclusive, D2 PAM-2 61 (no result: D2 ag-2, D2 PAM-1, D2 antagonist)
Cc1ccc(S(=O)(=O)NC(C)C(=O)NC(C)c2cccs2)cc1 (stereo not given)	D2 PAM-1 32
CN1CCC(Oc2ccccc2Sc2ccccc2)CC1	D2 antagonist 32.4
COc1ccc(S(=O)(=O)NCc2cccnc2)cc1NC(=O)c1ccccc1C	none (no result: D2 ag-2, D2 PAM-1, D2 antagonist)
CN(C)S(=O)(=O)Nc1ccc(Oc2ccccc2)cc1	D2 antagonist 35
CC(C)CCNC(=O)COc1ccc2c(c1)C(=O)CC(C)(C)O2	none
CCCSc1ccc([C@@H]2[C@@H]3C(=O)N(C)C(=O)[C@@H]3[C@]3(C(=O)OC)CCCCN23)cc1OC	D2 antagonist 35
CCc1nnc(NC(=O)CN2C(=O)/C(=C/c3cc(OC)c(OC)c(OC)c3)SC2=S)s1	D2 PAM-1 31
O=C(COC(=O)/C=C/c1ccc(Cl)cc1)NC(=O)NCc1ccccc1	D2 antagonist 44
Cn1c(=O)[nH]c(=O)c2c1nc(CN1CCN(c3ccc(F)cc3)CC1)n2CCCc1ccccc1	none
Cc1cc(C(=O)N2CCc3ccccc32)n(-c2ccccc2)n1	D2 antagonist 37.1
C[C@H](CO)N1C[C@H](C)[C@@H](CN(C)S(=O)(=O)c2cn(C)cn2)Oc2ccc(NC(=O)C3CCCCC3)cc2C1=O	none (no result: D2 ag-2, D2 PAM-1, D2 antagonist)
COc1ccc(C(=O)c2ccc(OC)c(OC)c2)cc1OC	none
On1onc2c3cc(-c4ccccc4)nc3ccc21	D2 PAM-2 59.4
CCCCn1c(Nc2ccccc2)nc2ccccc21	D2 antagonist 35.8
